Measured values published in PubChem BioAssay (NCATS).
Several values for one entry are separate records, joined by “and”; a condition that tells them apart may be missing. Identical values can stand only once. Records with an inconclusive call do not appear. Values without a mark were called inactive. Activity calls are given as the source filed them. Unless noted, calls follow the shape of the dose curve; as a rule, active = well fitted curve in the direction sought with a large enough effect; inconclusive = small, poorly fitted or top-dose-only effect, or another doubt; inactive = no such curve, though single readings can be large; an effect the other way counts as inactive or inconclusive.

Tested on: not listed separately
Test: Primary qHTS for small molecule stabilizers of the endoplasmic reticulum resident proteome: Secreted ER Calcium Modulated Protein (SERCaMP) assay (AID 1508630)
Conditions: SH-SY5Y GLuc-SERCaMP (Gaussia luciferase released on ER calcium loss) secretion, thapsigargin, luminescence; series mostly up to 38.4 µM; activity change, negative = inhibition: at the top concentration
How it was run: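 The SH-SY5Y reporter protocol was run at 3 concentrations up to 38.3 uM (primary) or 11 concentrations (follow-up): 16 h compound, 100 nM thapsigargin for 4 h, then extracellular luciferase luminescence.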
% is scaled to controls: 0 for no effect and ±100 for the full control effect.

Compound | activity change, negative = inhibition [%] | Potency
CC(C)OC(=O)CCCC=CC[C@@H]1[C@H](C=C[C@@H](O)COc2cccc(C(F)(F)F)c2)[C@H](O)C[C@@H]1O | 9.96 | –
CCCCCNC(=O)N1CCC(CN(Cc2ccc(Cl)cc2)Cc2ccc([N+](=O)[O-])s2)C1 (stereo not drawn) | -5.96 | –
O=C(Nc1cccc(Br)c1)c1cccc(S(=O)(=O)N2CCCCCC2)c1 | 113 | –
CC(=O)O[C@]1(C(C)=O)CC[C@@H]2[C@@H]3C[C@H](C)C4=CC(=O)CC[C@]4(C)[C@H]3CC[C@@]21C | 12 | –
C[C@H](NC(=O)c1sccc1OCc1ccc(Cl)cc1)c1ccccc1 | 0 | –
O=C(O)c1ccc(-c2cc3cccnc3c(-c3ccc4nonc4c3)n2)cc1 | 0 | –
O=C1Nc2ccc(Cl)cc2C(C#CC2CC2)(C(F)(F)F)O1 (stereo not drawn) | 60.8 | –
Cc1ccc([C@@H]2O[C@H](CO)[C@@H](O)[C@H](O)[C@@H]2O)cc1Cc1ccc(-c2ccc(F)cc2)s1 | -42.5 | –
COc1ccc2c(Oc3ccc(NC(=O)c4c(C)n(CC(C)(C)O)n(-c5ccccc5)c4=O)nc3)ccnc2c1 | -16.8 | –
O=C(CCCCCCC(=O)Nc1ccccc1)NO | – | inactive
O=C(CCN1CCN(C(=O)OCc2cc(Cl)cc(Cl)c2)CC1)c1ccc2[nH]c(=O)oc2c1 | 174 | –
Clc1ccc(-c2nc3sccn3c2C=NOCc2ccc(Cl)c(Cl)c2)cc1 | 0 | –
Cc1ccc(/C=N/NC(=O)c2ccccc2Oc2ccccc2)o1 | 19.6 | –
CCc1ccc(OCc2ccccc2C(=O)Nc2ccc3nc(C)cc(N)c3c2)cc1 | 264 | –
COc1cc(N2CCC(N3CCN(C)CC3)CC2)ccc1Nc1ncnc(Nc2ccccc2S(=O)(=O)C(C)C)n1 | 0 | –
CS(=O)c1ccc(-c2nc(-c3ccc(F)cc3)c(-c3ccncc3)[nH]2)cc1 (stereo not drawn) | – | inactive
COc1cc(NC(=O)c2ccc(-c3ccc(Cl)cc3)o2)cc(OC)c1 | 0 | –
O=C1C[C@@H](c2ccc(O)cc2)Oc2cc(O)cc(O)c21 | 44.2 | –

Compound | activity change, negative = inhibition [%] | Potency
COc1cc2ncnc(-n3nc(-c4ccccn4)nc3N)c2cc1OC | 59.4 | –
COc1cc2c(cc1OC)CN(CCc1ccc(NC(=O)c3cc(OC)c(OC)cc3NC(=O)c3cnc4ccccc4c3)cc1)CC2 | 150 | –
Cc1c(NC(=O)c2ccc(C(C)(C)C)cc2)cccc1-c1cn(C)c(=O)c(Nc2ccc(C(=O)N3CCOCC3)cc2)n1 | 0 | –
CC(C)(C)NC(=O)Nc1cccc(Nc2ncc(F)c(NC(C)(C)CO)n2)c1 | 121 | –
CCOC(=O)C1=C(N)Oc2ccc(Br)cc2C1C(C#N)C(=O)OCC (stereo not drawn) | – | inactive
CC1(C)Cc2c(sc(NC(=S)NC(=O)c3ccccc3)c2C(=O)O)CO1 | 9.87 | –
CN1C[C@H]2c3ccccc3Oc3ccc(Cl)cc3[C@@H]2C1 | 39.8 | –
COc1ccc(-c2coc3cc(O)ccc3c2=O)cc1 | 89.6 | –
COc1cccc2c1CCCC2CCCN1CCN(C2CCCCC2)CC1 (stereo not drawn) | 76.8 | –
CON=C(C(=O)N[C@@H]1C(=O)N2C(C(=O)OCOC(=O)C(C)(C)C)=C(C=Cc3scnc3C)CS[C@H]12)c1csc(N)n1 | 220 | –
C[C@H]1[C@H](NC(=O)C(=NOC(C)(C)C(=O)O)c2csc(N)n2)C(=O)N1S(=O)(=O)O | -16.5 | –
CCOc1ccc(Nc2nc(-c3c(C)nc4ccccn34)cs2)cc1 | 39.8 | –
CCCCCCCCCCCC1=C(O)C(=O)C=C(O)C1=O | 78.3 | –
Cc1[nH]c(C=C2C(=O)Nc3ccc(S(=O)(=O)Cc4c(Cl)cccc4Cl)cc32)c(C)c1C(=O)N1CCC[C@H]1CN1CCCC1 | 0 | –
O=C1NC(=O)C(=Cc2ccc3c(c2)OC(F)(F)O3)S1 | 131 | –
O=c1c(-c2ccc(O)cc2)coc2cc(OC3O[C@H](CO)[C@H](O)[C@H](O)[C@H]3O)cc(O)c12 (stereo partly drawn) | 149 | –
CC(C)(C)Cn1c(N)nc2ccc(-c3[nH]c(C(C)(C)C)nc3-c3ccc(F)cc3)nc21 | 102 | –
N#CC1(c2ccc(NC(=O)c3cccnc3NCc3ccncc3)cc2)CCCC1 | 22.3 | –

Target: Cytochrome P450 2D6 (Homo sapiens) (UniProt P10635)
Test: Cytochrome P450 family 2 subfamily D member 6 (CYP2D6) small molecule antagonists: luciferase biochemical (cell-free) qHTS assay (AID 1645840; active = well fitted curve in the direction sought with a large enough effect in the repeat runs; an effect the other way counts as inactive or inconclusive; also: nearly all actives have a fitted effect of over 55% in size; also: potency is read from the fitted curve at half-maximal effect)
Conditions: P450-Glo CYP2D6 enzyme, luciferin luminescence, 1 h; series mostly up to 57.4 µM; activity change, negative = inhibition: at the top concentration
How it was run: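 P450-Glo CYP2D6 system: proluciferin substrate converted by enzyme to luciferin, read by luminescence proportional to activity. Enzyme-substrate mix with compound 10 min at room temperature, then NADPH regeneration 1 h before detection reagent.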

Sequence of Cytochrome P450 2D6 (Homo sapiens) (P10635 whole entry, looked up): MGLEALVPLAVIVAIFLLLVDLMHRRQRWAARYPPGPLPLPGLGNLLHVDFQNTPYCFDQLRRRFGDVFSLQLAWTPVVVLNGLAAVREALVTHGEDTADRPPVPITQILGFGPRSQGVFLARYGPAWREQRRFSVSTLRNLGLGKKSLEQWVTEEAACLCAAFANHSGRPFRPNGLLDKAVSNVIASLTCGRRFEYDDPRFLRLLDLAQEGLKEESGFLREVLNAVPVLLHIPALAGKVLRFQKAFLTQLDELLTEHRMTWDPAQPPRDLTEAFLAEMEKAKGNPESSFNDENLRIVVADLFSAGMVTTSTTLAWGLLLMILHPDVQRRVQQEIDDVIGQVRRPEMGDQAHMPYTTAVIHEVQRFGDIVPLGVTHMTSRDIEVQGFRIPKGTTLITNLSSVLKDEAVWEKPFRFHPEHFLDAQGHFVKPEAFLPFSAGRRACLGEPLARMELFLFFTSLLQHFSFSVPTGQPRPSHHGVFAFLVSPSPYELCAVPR

Compound | Potency | activity change, negative = inhibition [%]
CCCCCNC(=O)N1CCC(CN(Cc2ccc(Cl)cc2)Cc2ccc([N+](=O)[O-])s2)C1 (stereo not drawn) | 2.39 µM (active) | –
O=C1Nc2ccc(Cl)cc2C(C#CC2CC2)(C(F)(F)F)O1 (stereo not drawn) | 16.9 µM (active) | –
COc1ccc2c(Oc3ccc(NC(=O)c4c(C)n(CC(C)(C)O)n(-c5ccccc5)c4=O)nc3)ccnc2c1 | – | -8.79
Clc1ccc(-c2nc3sccn3c2C=NOCc2ccc(Cl)c(Cl)c2)cc1 | – | 7.16
COc1cc2ncnc(-n3nc(-c4ccccn4)nc3N)c2cc1OC | 7.56 µM (active) | –
Cc1c(NC(=O)c2ccc(C(C)(C)C)cc2)cccc1-c1cn(C)c(=O)c(Nc2ccc(C(=O)N3CCOCC3)cc2)n1 | – | 1.34
CCOc1ccc(Nc2nc(-c3c(C)nc4ccccn34)cs2)cc1 | 15.1 µM (active) | –

Target: Cytochrome P450 2C9 (Homo sapiens) (UniProt P11712)
Test: Cytochrome P450 family 2 subfamily C member 9 (CYP2C9) small molecule antagonists: luciferase biochemical (cell-free) qHTS assay (AID 1645842; active = well fitted curve in the direction sought with a large enough effect in the repeat runs; an effect the other way counts as inactive or inconclusive; also: nearly all actives have a fitted effect of over 55% in size; also: potency is read from the fitted curve at half-maximal effect)
Conditions: P450-Glo CYP2C9 enzyme assay, luciferin luminescence; series mostly up to 57.4 µM; activity change, negative = inhibition: at the top concentration
How it was run: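 P450-Glo CYP2C9 system: proluciferin substrate with enzyme in mix containing 0.4% BSA, 10 min at room temperature, then NADPH regeneration solution added and incubated 1 h at 37C. Detection reagent stopped reaction; luminescence read after 20 min as RLU.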

Sequence of Cytochrome P450 2C9 (Homo sapiens) (P11712 whole entry, looked up): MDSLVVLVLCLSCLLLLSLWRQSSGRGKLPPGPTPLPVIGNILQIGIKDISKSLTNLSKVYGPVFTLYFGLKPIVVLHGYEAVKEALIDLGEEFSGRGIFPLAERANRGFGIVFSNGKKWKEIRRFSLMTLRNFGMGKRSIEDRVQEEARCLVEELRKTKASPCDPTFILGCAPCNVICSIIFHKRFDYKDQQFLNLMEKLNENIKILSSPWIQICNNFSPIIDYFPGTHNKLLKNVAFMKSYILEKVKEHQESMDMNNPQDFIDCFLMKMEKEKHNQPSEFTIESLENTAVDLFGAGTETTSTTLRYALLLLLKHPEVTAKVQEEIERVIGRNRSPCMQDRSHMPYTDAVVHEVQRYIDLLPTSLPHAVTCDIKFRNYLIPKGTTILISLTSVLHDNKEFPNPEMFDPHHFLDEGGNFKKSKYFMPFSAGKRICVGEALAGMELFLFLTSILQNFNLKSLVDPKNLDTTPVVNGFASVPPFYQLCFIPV

Compound | Potency | activity change, negative = inhibition [%]
CCCCCNC(=O)N1CCC(CN(Cc2ccc(Cl)cc2)Cc2ccc([N+](=O)[O-])s2)C1 (stereo not drawn) | 2.68 µM (active) | –
O=C(Nc1cccc(Br)c1)c1cccc(S(=O)(=O)N2CCCCCC2)c1 | 6.01 µM (active) | –
C[C@H](NC(=O)c1sccc1OCc1ccc(Cl)cc1)c1ccccc1 | 0.952 µM (active) | –
O=C1Nc2ccc(Cl)cc2C(C#CC2CC2)(C(F)(F)F)O1 (stereo not drawn) | 12 µM (active) | –
Cc1ccc([C@@H]2O[C@H](CO)[C@@H](O)[C@H](O)[C@@H]2O)cc1Cc1ccc(-c2ccc(F)cc2)s1 | 12 µM (active) | –
COc1ccc2c(Oc3ccc(NC(=O)c4c(C)n(CC(C)(C)O)n(-c5ccccc5)c4=O)nc3)ccnc2c1 | 19 µM (active) | –
O=C(CCCCCCC(=O)Nc1ccccc1)NO | – | -3.05
O=C(CCN1CCN(C(=O)OCc2cc(Cl)cc(Cl)c2)CC1)c1ccc2[nH]c(=O)oc2c1 | 7.56 µM (active) | –
Clc1ccc(-c2nc3sccn3c2C=NOCc2ccc(Cl)c(Cl)c2)cc1 | 3.79 µM (active) | –
CCc1ccc(OCc2ccccc2C(=O)Nc2ccc3nc(C)cc(N)c3c2)cc1 | 26.8 µM (active) | –
COc1cc(N2CCC(N3CCN(C)CC3)CC2)ccc1Nc1ncnc(Nc2ccccc2S(=O)(=O)C(C)C)n1 | – | 11.8
CS(=O)c1ccc(-c2nc(-c3ccc(F)cc3)c(-c3ccncc3)[nH]2)cc1 (stereo not drawn) | 0.952 µM (active) | –
COc1cc(NC(=O)c2ccc(-c3ccc(Cl)cc3)o2)cc(OC)c1 | 8.49 µM (active) | –
O=C1C[C@@H](c2ccc(O)cc2)Oc2cc(O)cc(O)c21 | 5.35 µM (active) | –
COc1cc2c(cc1OC)CN(CCc1ccc(NC(=O)c3cc(OC)c(OC)cc3NC(=O)c3cnc4ccccc4c3)cc1)CC2 | – | 8.8
Cc1c(NC(=O)c2ccc(C(C)(C)C)cc2)cccc1-c1cn(C)c(=O)c(Nc2ccc(C(=O)N3CCOCC3)cc2)n1 | 2.13 µM (active) | –
CC(C)(C)NC(=O)Nc1cccc(Nc2ncc(F)c(NC(C)(C)CO)n2)c1 | 23.9 µM (active) | –
CCOC(=O)C1=C(N)Oc2ccc(Br)cc2C1C(C#N)C(=O)OCC (stereo not drawn) | 6.01 µM (active) and 12 µM (active) and 10.7 µM (active) | –
CC1(C)Cc2c(sc(NC(=S)NC(=O)c3ccccc3)c2C(=O)O)CO1 | 19 µM (active) | –
CN1C[C@H]2c3ccccc3Oc3ccc(Cl)cc3[C@@H]2C1 | – | 0.577
COc1cccc2c1CCCC2CCCN1CCN(C2CCCCC2)CC1 (stereo not drawn) | – | -6.09
CON=C(C(=O)N[C@@H]1C(=O)N2C(C(=O)OCOC(=O)C(C)(C)C)=C(C=Cc3scnc3C)CS[C@H]12)c1csc(N)n1 | 12 µM (active) | –
CCOc1ccc(Nc2nc(-c3c(C)nc4ccccn34)cs2)cc1 | 13.5 µM (active) | –
O=c1c(-c2ccc(O)cc2)coc2cc(OC3O[C@H](CO)[C@H](O)[C@H](O)[C@H]3O)cc(O)c12 (stereo partly drawn) | – | 2
CC(C)(C)Cn1c(N)nc2ccc(-c3[nH]c(C(C)(C)C)nc3-c3ccc(F)cc3)nc21 | 5.35 µM (active) | –
